Results reported in PubChem BioAssay.

Molecular target: Torsin-1A-interacting protein 1 (Homo sapiens) (UniProt Q5JTV8)
Assay: compound microarray binding of lysate hLAP1 – cell lysate, small-molecule microarray, COS7 lysate, 635/667 nm fluorescence, primary screen (AID 1116)
Conditions: 635 nm fluorescence, higher = more signal

Sequence of Torsin-1A-interacting protein 1 (Homo sapiens) (Q5JTV8 whole entry, looked up): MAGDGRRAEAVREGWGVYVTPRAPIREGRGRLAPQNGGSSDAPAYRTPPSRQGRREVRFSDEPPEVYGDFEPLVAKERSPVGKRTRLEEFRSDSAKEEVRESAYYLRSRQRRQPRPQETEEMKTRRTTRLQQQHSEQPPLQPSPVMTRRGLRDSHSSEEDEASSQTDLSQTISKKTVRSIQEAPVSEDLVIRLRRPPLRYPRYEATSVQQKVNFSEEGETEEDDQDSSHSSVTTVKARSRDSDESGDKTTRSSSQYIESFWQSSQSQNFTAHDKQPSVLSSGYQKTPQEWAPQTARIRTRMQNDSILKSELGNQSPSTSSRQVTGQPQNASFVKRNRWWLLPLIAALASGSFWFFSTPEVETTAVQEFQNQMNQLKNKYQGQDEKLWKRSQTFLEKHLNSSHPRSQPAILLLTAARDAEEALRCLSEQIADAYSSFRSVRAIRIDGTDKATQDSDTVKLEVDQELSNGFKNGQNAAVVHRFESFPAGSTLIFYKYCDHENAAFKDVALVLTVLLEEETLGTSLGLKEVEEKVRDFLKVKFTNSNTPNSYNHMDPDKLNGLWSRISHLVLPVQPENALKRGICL

Structure (SMILES) | composite z-score
CC(C)(C)OC(=O)CC[C@]1(C(=O)N2CCOCC2)N=C(c2ccc(OCCCO)cc2)O[C@H]1c1ccccc1CN=[N+]=[N-] | 2.38
CC(c1ccccc1)C(O)C1C=CC2C(=O)N(c3ccccc3)C(=O)C2N1Nc1ccc(C#N)cc1 (stereo not given) | 1.8
COc1ccc(CCNC(=O)[C@@]2(Sc3ccc(C)cc3)CC(=O)N(Cc3cc(C(F)(F)F)cc(C(F)(F)F)c3)[C@@H]2c2ccc(CO)cc2)cc1 | -0.282
CCOC(=O)C[C@H]1[C@H](OC(=O)c2cc3ccccc3oc2=O)[C@@H](NC(=O)C2CCCCC2)c2cc(OCCCO)ccc2N1C(=O)Cc1ccc(OC)cc1 | 0.404
CC1CC/C=C\[C@H]2OC34C=CCN(CCN5CCOCC5)C(=O)[C@H]3N(CCCCCCO)C(=O)[C@@H]4C2C(=O)O1 (stereo not given in full) | -0.933
CCOC(=O)C1=CC[C@@H](c2ccc(F)cc2)N(S(=O)(=O)c2ccc(C)cc2)[C@H]1c1ccc([N+](=O)[O-])cc1 | 0.341
COC(=O)[C@@]1(Cc2ccc(OC)cc2)[C@@H]2[C@@H](CC(=O)[C@H]2CC(=O)C(=O)N2CCCC2)CN1C(=O)c1ccccc1 | 2.12
C=CCNC(=O)[C@H]1[C@@H]2C(=O)O[C@@H](c3ccccc3)[C@@H](c3ccccc3)N2[C@@H](c2ccc(O)cc2)[C@]12C(=O)Nc1ccc(C#CC3=CCCCC3)cc12 | 1.11
COC(=O)Cn1c(C(=O)N(C)C)cc2c1C[C@H]1CN(C(=O)c3ccccc3)[C@@](Cc3ccc(OC)cc3)(C(=O)OC)[C@@H]21 | 1.8
O=C1O[C@@H](c2ccccc2)[C@@H](c2ccccc2)N2[C@@H](c3ccc(O)cc3)[C@]3(C(=O)Nc4ccc(C#CC5=CCCCC5)cc43)[C@@H](C(=O)N3CCCCCCC3)[C@H]12 | 3.16
CC(C)C[C@H]1NC(=O)[C@@]23C(=O)N[C@@H](Cc4ccccc4)C2[C@H](C)[C@@]2(C)O[C@H]2C3/C=C/C/C=C\CNC(=O)[C@@H]2CCCN2C1=O (stereo not given in full) | 0.268
C#CCN(C/C=C/c1ccccc1)[C@H](CO[Si](C)(C)C(C)(C)C)c1ccccc1 | -0.221
COC(=O)C1(CC(C)C)C=C2C(=C(C(C)C)C(=O)C2C)CN1 (stereo not given) | 0.187
CC=CC(O)C1C=CC2C(=O)N(C)C(=O)C2N1NC(=O)OC(C)(C)C (stereo not given) | 0.512
COc1cc2c(cc1O)C(C1CC1)N(Cc1ccc([N+](=O)[O-])o1)CC2 (stereo not given) | 1.04
CC(C)C[C@H]1NC(=O)[C@@H](C)NC(=O)[C@@]23C(=O)N[C@@H](Cc4ccccc4)C2[C@H](C)[C@@]2(C)O[C@H]2C3/C=C/C/C=C\CNC1=O (stereo not given in full) | -0.0872
COCCOC(=O)N1C(=O)[C@@]2(c3cc(C#Cc4ccc(OC)cc4)ccc31)[C@H](C(=O)N1CCCCCCC1)[C@H]1C(=O)O[C@H](c3ccccc3)[C@H](c3ccccc3)N1[C@@H]2c1ccccc1OCCO | 4.47
CCCCN1CC=CC23O[C@@H]4C=CCOC(=O)[C@@H]4[C@H]2C(=O)N(C(CO)C(C)C)[C@@H]3C1=O (stereo not given in full) | -0.457

Structure (SMILES) | composite z-score
C[C@H]1NC(=O)C([C@@H](C)OCc2ccccc2)NC(=O)[C@@]23C(=O)N[C@@H](Cc4ccccc4)C2[C@H](C)[C@@]2(C)O[C@H]2C3/C=C/C/C=C\CNC1=O (stereo not given in full) | -0.0194
C=CCC(OC(C)=O)[C@@H]1[C@@H](N(Cc2cc3ccccc3o2)C(=O)c2cccc3ccccc23)c2cc(OCCCO)ccc2N1C(=O)c1ccc2ccccc2c1 (stereo not given in full) | 0.414
NC(=O)NCC#Cc1ccc2c(c1)[C@]1(C(=O)N2)[C@H](C(=O)N2CCCCCCC2)[C@H]2C(=O)O[C@H](c3ccccc3)[C@H](c3ccccc3)N2[C@@H]1c1ccc(O)cc1 | 2.19
[N-]=[N+]=NCc1ccccc1[C@H]1OC(c2ccc(OCCCO)cc2)=N[C@@]1(Cc1ccccc1)C(=O)N1CCOCC1 | 1.43
CC(C)=CCN(C(=O)C#Cc1ccccc1)[C@H](CO)c1ccccc1 | 0.58
CCCC=C(CCC)[C@@H](NC(=O)c1ccco1)c1ccc(C(=O)OC)cc1 | 1.02
CN(C)CCCCNC(=O)[C@H]1C[C@H]2C(=O)NCC(=O)N2[C@H]1c1cccc(OCCO)c1 | 0.668
N#Cc1ccc(C(O)C2C=CC3C(=O)NC(=O)C3N2Nc2ccccn2)cc1 (stereo not given) | -0.298
C=CCC(OC(C)=O)[C@@H]1[C@@H](N(Cc2ccc(-c3cccc(C(F)(F)F)c3)o2)C(=O)Cc2ccc(F)cc2)c2cc(OCCCO)ccc2N1C(=O)c1ccc2ccccc2c1 (stereo not given in full) | 0.0175
COCCOC(=O)N1C(=O)[C@@]2(c3cc(C#CC4(O)CCCCCC4)ccc31)[C@H](c1ccc(OCCO)cc1)N1[C@H](c3ccccc3)[C@H](c3ccccc3)OC(=O)[C@H]1[C@@H]2C(=O)N1CCCCCCC1 | 2.51
CO[C@H]1O[C@H](CO)[C@@H](OC(=O)Nc2ccc(C(F)(F)F)cc2)[C@H](OC(=O)Nc2ccccc2-c2ccccc2)[C@@H]1OC(=O)Nc1ccccc1-c1ccccc1 | 1.47
COCCOC(=O)N1C(=O)[C@@]2(c3cc(C#CCC(C(=O)OC)C(=O)OC)ccc31)[C@H](C(N)=O)[C@H]1C(=O)O[C@H](c3ccccc3)[C@H](c3ccccc3)N1[C@@H]2c1ccc(OCCO)cc1 | 0.775
CCCCNC(=O)c1ccc(C#C[Si](C)(C)C)c(OC(C)=O)c1 | 0.37
COCCOC(=O)N1C(=O)[C@@]2(c3cc(C#Cc4ccc(OC)cc4)ccc31)[C@H](C(=O)Nc1nc3ccccc3s1)[C@H]1C(=O)O[C@H](c3ccccc3)[C@H](c3ccccc3)N1[C@@H]2c1ccccc1OCCO | 0.188
COC(=O)[C@@]1(Cc2ccc(F)cc2)[C@H]2c3cc(C(=O)N4CCCC4)n(CCO)c3C[C@H]2CN1C(=O)c1ccccc1 | 0.956
CCC[C@@H]1C=C(C(=O)OCC)[C@H](c2ccccc2)N1S(=O)(=O)c1ccc(C)cc1 | 1.69
COCCOC(=O)N1C(=O)[C@@]2(c3ccccc31)[C@H](C(N)=O)[C@H]1C(=O)O[C@H](c3ccccc3)[C@H](c3ccccc3)N1[C@@H]2c1ccc(OCCO)cc1 | 0.905
